HIF activator: HIF pathway transcriptional activation; activation, % at 7.5 µM (by protocol); hit rate 0.32% among 300,000; U2OS HRE-luciferase reporter, luminescence; normalized: DMSO 0%, desferrioxamine 100%;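 active means mean activation of at least 10% of the iron chelator positive control signal, with at least half of replicates also reaching 10%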
ALR H2O2 inh: inhibitors of human sulfhydryl oxidase ALR | purified ALR, DTT oxidation, H2O2 HRP-luminol luminescence | AID 485317 | inhibition, % (no concentration beside the values) | hit rate 3.8% among 290,000 | P55789;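 active means mean replicate inhibition above about 79%, with every replicate also reaching it, limit read from the data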
Target sequence (P55789 whole entry, looked up): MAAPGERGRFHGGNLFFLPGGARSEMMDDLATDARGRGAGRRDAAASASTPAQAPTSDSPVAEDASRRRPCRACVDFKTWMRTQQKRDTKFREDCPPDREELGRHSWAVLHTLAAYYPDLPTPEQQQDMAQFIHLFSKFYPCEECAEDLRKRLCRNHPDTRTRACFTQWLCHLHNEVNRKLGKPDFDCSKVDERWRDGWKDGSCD
SUMO Mot1 rescue: inhibitors of SUMOylation pathway: yeast Mot1-301 growth rescue | S. cerevisiae Mot1-301 growth rescue, ATP luminescence, 38.5C; percent above DMSO median, 100 means doubled | growth rescue, % at 18.8 µM | hit rate 1% among 320,000;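 active means every valid replicate shows activation above 250% relative to neutral control wells; inactive means the rest, any valid replicate at or below 250%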;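 further: OY570 slx delta 5 strain wells were the positive control but not used for scaling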
AI-2 QS mod: modulates the Vibrio harveyi AI-2 quorum sensing system; Vibrio harveyi JMH597 AI-2 luminescence/OD600 ratio, 9 h; stronger effect = lower value; strain lacks LuxN and CqsS sensors; 0 = neutral-control median; activity change, % at 7.5 µM; hit rate 0.4% among 300,000; AID 2094; in the data active means activity change below about -75%, passing the limit was not always enough;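 further: luminescence divided by OD600 gain over 9 h not by final OD600 alone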
Mot1 SUMO dose: inhibits SUMO pathway, affecting Mot1-301 yeast growth | shares compounds with SUMO Mot1 rescue | S. cerevisiae Mot1-301 galactose growth, ATP luminescence, 24 h; -100 = growth of slx-deleted rescue strain | growth activity, percent, % at 42 µM | 2,300 tested, under 10 active | AID 493004;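 active means Signal drops as the depositor expects, and the fitted half-maximal dose is no more than ten times the top valid tested dose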;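 further: more negative values mean stronger growth rescue toward the control strain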
* = called active by the depositor; ? = inconclusive; . = no result given; + = active, no number; [ ] = another dose, or the depositor's remark. This is a sample that favours compounds with a hit; in the whole collection about 4.8% have one here.

SMILES	HIF activator	ALR H2O2 inh	SUMO Mot1 rescue	AI-2 QS mod	Mot1 SUMO dose
COc1ccccc1CNC(=O)CCC(=O)Nc1nnc(C(C)C)s1	0	-5	928*	10	0
COC(C(=O)N/N=C(\C)c1ccc(C(C)(C)C)cc1)c1ccccc1 (configuration not stated)	-1	12	-2	11	.
Cc1ccc(S(=O)(=O)n2cnc3ccccc32)cc1	0	-8	0	3	.
Cc1cc(C)n(C(C)CC(=O)Nc2ccc3c(c2)OCO3)n1 (configuration not stated)	0	-16	6	24	.
COC(=O)c1ccccc1N(C)S(C)(=O)=O	0	6	563*	1	0
CC(C)COC(=O)N1C[C@H](O)C[C@H]1C(=O)Nc1ccc(Cl)cc1	1	-3	26	6	.
CC(NC(=O)COC(=O)c1ccc(CO)cc1)C1CC2CCC1C2 (configuration not stated)	.	-21	-10	.	.
O=c1cc(C(F)(F)F)c2sc(N3CCCCC3)nc2[nH]1	0	12	429*	-8	0
CN(C)c1ccc2nc3ccc(=[N+](C)C)cc-3sc2c1	-1	99*	557*	-47	-2
CC1(C)Cc2c(c(N3CCCC3)nc3sc4c(N5CCN(CCO)CC5)ncnc4c23)CO1	.	0	707*	.	0
CCCNC(=O)COc1coc(CN2CCN(c3ccccc3OC)CC2)cc1=O	0	11	-16	11	.
O=C(Nc1ccon1)Nc1cccc(Cl)c1Cl	0	-15	5	4	.
COc1cccc(Oc2ncnc(N)c2[N+](=O)[O-])c1	1	1	2	11	.
COc1cc(/C=C/C(=O)OCC(=O)N2CCC(Cc3ccccc3)CC2)ccc1O	-3	41	-10	5	.
Cc1cccc(OCc2nnc(SCC(=O)O)n2-c2ccccc2)c1	-20	-2	+	11	1
Cc1ccc(NC(=O)C2CCCN(S(=O)(=O)c3cnc[nH]3)C2)cc1F (configuration not stated)	.	10	-15	.	.
Cc1c(C(=O)N/N=C/c2cccnc2)nnn1-c1nonc1N	-26	.	9	17	.
O=C(Nc1ccc(F)cc1)c1ccc(CSc2ccc(Cl)cc2)o1	0	42	-13	19	.
CC(C)NC(=O)COc1ccc(S(=O)(=O)N(C)Cc2ccccc2)cc1	-2	8	363*	-8	-1
O=C(CSc1nc(=O)n2ccccc2n1)N1CCN(c2ccccc2)CC1	0	70	559*	38	1
CN(CC(=O)Nc1cccc(F)c1)CC(=O)Nc1cccc(S(N)(=O)=O)c1	0	-14	740*	6	0
CC1C(=O)Nc2ccc(S(=O)(=O)N3CCN(c4cccc(C(F)(F)F)c4)CC3)cc2NC1=O (configuration not stated)	0	-9	-2	16	.
COc1ccccc1CC(=O)Nc1cc(Cl)ccc1O	0	0	-6	6	.
O=C(CSc1ncnc2ccccc12)Nc1cc(S(=O)(=O)N2CCCCC2)ccc1Cl	-3	-24	14	-1	.
Cc1cc(NC(=O)C(C)SCC(=O)OCc2ccc(Cl)cc2Cl)no1 (configuration not stated)	.	.	5	.	.
SMILES	HIF activator	ALR H2O2 inh	SUMO Mot1 rescue	AI-2 QS mod	Mot1 SUMO dose
CC1(C)CCC(=O)N2CC[C@H]3C[C@H](OC(=O)Nc4ccc(Br)cc4)C[C@@H]1[C@H]32	2	1	805*	-8	0
Cc1cc(NC(=O)c2ccc3c(c2)C(=O)N(C(C)(C)C)C3=O)no1	-1	8	447*	9	0
Cc1ccccc1NS(=O)(=O)c1ccc(C(=O)NCCCN2CCCC2=O)cc1	0	6	-14	-3	.
CCc1ccccc1NC(=S)NNC(=O)c1ccccc1Cl	2	16	+	26	0
O=C(O)c1ccccc1N/N=C\c1ccnc2ccccc12	0	.	1	9	.
NC1=NC(=Nc2ccc(S(N)(=O)=O)cc2)c2ccccc21	0	-5	419*	7	0[21 µM]
Cc1oc(-c2cccc(Cl)c2)nc1CS(=O)(=O)CC(=O)NCCCN1CCOCC1	0	48	21	13	.
Cc1oc(-c2ccc(Cl)cc2)nc1CN1CCC(C(=O)NCc2cccnc2)CC1	0	-5	-18	9	.
CCN(CCn1cccn1)C(=O)C1CCC(=O)N(CCc2cccc(F)c2)C1 (configuration not stated)	0	-3	689*	21	0
CCn1nc(C)cc1Nc1ccccc1	0	61	-12	22	.
Cc1c(Cl)c([N+](=O)[O-])nn1CC(=O)NC12CC3CC(CC(C3)C1)C2	?	6	952*	5	0
Cc1ccc(S(=O)(=O)N(CC(=O)Nc2cccc(C(F)(F)F)c2)C(=O)N2CCN(C)CC2)cc1	-1	-8	2	29	.
COc1ccccc1CNC(=O)C(C)n1nc(C)n2c(cc3occc32)c1=O (configuration not stated)	0	1	-14	0	.
CC(C)(C)C(=O)N1CCN(C(=O)c2ccco2)CC1	0	-1	-11	20	.
CC12CCC(=O)N1C(C(=O)Nc1nc(-c3ccccc3)cs1)CS2 (configuration not stated)	2	-1	215	22	.
COc1ccc(NC(=O)Nc2ccccc2C(=O)N2CCCC2)cc1	2	-1	739*	13	0
CC(C)CN(C(=O)COC(=O)c1ccc2c(c1)OCO2)c1c(N)n(Cc2ccccc2)c(=O)[nH]c1=O	0	-11	710*	.	1
COc1cccc(/C=N/NC(=O)CCn2cnc3ccccc32)c1	0	.	479*	6	0
Cc1ccc(C(C(=O)NC2CCCCC2)N(CCC(C)C)C(=O)CNC(=O)c2ccco2)o1 (configuration not stated)	0	21	+	3	-1
Cc1cc(Nc2nc3c(c(=O)n(C)c(=O)n3C)n2C)n(-c2ccc(Cl)cc2)n1	0	4	+	13	0
O=S(=O)(NC(=NC1CCCCC1)c1ccccc1F)c1ccccc1	0	3	-7	12	.
Cn1nc(C(C)(C)C)c([N+](=O)[O-])c1C(=O)Nc1ccccc1	-1	-3	586*	16	0
Cc1ccc(N(CC(=O)NC2CCCC2)C(=O)CCC(=O)Nc2ccccn2)cc1C	-4	1	439*	.	0
Oc1c(C2=NCCNC(C(F)(F)F)=C2)ccc2ccccc12	2	.	.	16	.
COC(=O)c1ccc(NC(=O)CCN2CCN(c3ccccc3)CC2)cc1	0	7	520*	23	0
CC(NC(=O)CN(Cc1ccccc1)S(=O)(=O)c1ccccc1)c1cccnc1 (configuration not stated)	.	-1	33	.	.

Screening results deposited in PubChem BioAssay by Broad Institute.
